# Many of the other results were omitted from the sample, so the strongest signals are more common in it than they were.
# How the values were obtained:
# Test in all cases: glycan array binding signal (z-score within array); higher = stronger binding
# Conditions in all cases: glycan notation: IUPAC condensed, linker removed
# [1] = molecular target: Fuc(a1-2)Gal(b1-3)[Fuc(a1-4)]GlcNAc
# How it was run: (§1)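 Glycan array data were curated from 3228 arrays in the Consortium for Functional Glycomics database and kept only where the protein sequence was available. Glycan names were converted to IUPAC-condensed notation, and columns mapping to the same glycan were averaged. The binding signal is a within-array Z-score, averaged across arrays of the same protein sequence at different concentrations or buffers and across linkers. Negative Z-scores can be read as non-binding.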
# [2] = molecular target: Fuc(a1-2)Gal(b1-4)GlcNAc(b1-2)[Fuc(a1-2)Gal(b1-4)GlcNAc(b1-4)]Man(a1-3)[Fuc(a1-2)Gal(b1-4)GlcNAc(b1-2)Man(a1-6)]Man(b1-4)GlcNAc(b1-4)GlcNAc
# How it was run: as §1
# [3] = molecular target: Fuc(a1-2)Gal(b1-4)GlcNAc(b1-3)GalNAc
# How it was run: as §1
# [4] = molecular target: Fuc(a1-2)Gal(b1-4)GlcNAc(b1-3)[Fuc(a1-3)[Gal(b1-4)]GlcNAc(b1-6)]Gal(b1-4)Glc
# How it was run: as §1
# [5] = molecular target: Fuc(a1-2)Gal(b1-4)[Fuc(a1-3)]GlcNAc(b1-2)[Fuc(a1-2)Gal(b1-4)[Fuc(a1-3)]GlcNAc(b1-4)]Man(a1-3)[Fuc(a1-2)Gal(b1-4)[Fuc(a1-3)]GlcNAc(b1-2)Man(a1-6)]Man(b1-4)GlcNAc(b1-4)GlcNAc
# How it was run: as §1
# Fuc(a1-2)Gal6S(b1-4)Glc = molecular target: Fuc(a1-2)Gal6S(b1-4)Glc
# How it was run: as §1
# [6] = molecular target: Fuc(a1-2)[Gal(a1-3)]Gal(b1-4)GlcNAc(b1-2)Man(a1-3)[Fuc(a1-2)[Gal(a1-3)]Gal(b1-4)GlcNAc(b1-2)Man(a1-6)]Man(b1-4)GlcNAc(b1-4)GlcNAc
# How it was run: as §1
# [7] = molecular target: Fuc(a1-2)[Gal(a1-3)]Gal(b1-4)GlcNAc(b1-6)GalNAc
# How it was run: as §1
# [8] = molecular target: Fuc(a1-3)[Gal(b1-4)]GlcNAc(b1-2)Man(a1-3)[Fuc(a1-3)[Gal(b1-4)]GlcNAc(b1-2)Man(a1-6)]Man(b1-4)GlcNAc(b1-4)[Fuc(a1-6)]GlcNAc
# How it was run: as §1
# [9] = molecular target: Fuc(a1-3)[Gal3S(b1-4)]Glc
# How it was run: as §1
# [10] = molecular target: Gal(a1-3)Gal(b1-3)GlcNAc(b1-2)Man(a1-3)[Gal(a1-3)Gal(b1-3)GlcNAc(b1-2)Man(a1-6)]Man(b1-4)GlcNAc(b1-4)GlcNAc
# How it was run: as §1
# [11] = molecular target: Gal(a1-3)Gal(b1-3)GlcNAc(b1-6)GalNAc
# How it was run: as §1
# Gal(a1-3)Gal(b1-4)GlcNAc = molecular target: Gal(a1-3)Gal(b1-4)GlcNAc
# How it was run: as §1
# [12] = molecular target: Gal(b1-3)GlcNAc(b1-2)Man(a1-3)[Gal(b1-3)GlcNAc(b1-2)Man(a1-6)]Man(b1-4)GlcNAc(b1-4)GlcNAc
# How it was run: as §1
# [13] = molecular target: Gal(b1-3)GlcNAc(b1-3)Gal(b1-4)GlcNAc(b1-3)Gal(b1-4)GlcNAc(b1-2)[Gal(b1-3)GlcNAc(b1-3)Gal(b1-4)GlcNAc(b1-3)Gal(b1-4)GlcNAc(b1-6)]Man(a1-6)[Gal(b1-3)GlcNAc(b1-3)Gal(b1-4)GlcNAc(b1-3)Gal(b1-4)GlcNAc(b1-2)Man(a1-3)]Man(b1-4)GlcNAc(b1-4)[Fuc(a1-6)]GlcNAc
# How it was run: as §1
# [14] = molecular target: Gal(b1-3)[Fuc(a1-4)]GlcNAc(b1-6)GalNAc
# How it was run: as §1
# [15] = molecular target: Gal(b1-4)GlcNAc(b1-2)Man(a1-3)Man(b1-4)GlcNAc(b1-4)GlcNAc
# How it was run: as §1
# [16] = molecular target: Gal(b1-4)GlcNAc(b1-2)Man(a1-6)[Man(a1-3)]Man(b1-4)GlcNAc(b1-4)GlcNAc
# How it was run: as §1
# [17] = molecular target: Gal(b1-4)GlcNAc(b1-2)[Gal(b1-4)GlcNAc(b1-4)]Man(a1-3)[GlcNAc(b1-4)][Gal(b1-4)GlcNAc(b1-2)Man(a1-6)]Man(b1-4)GlcNAc(b1-4)GlcNAc
# How it was run: as §1
# [18] = molecular target: Gal(b1-4)GlcNAc(b1-2)[Gal(b1-4)GlcNAc(b1-6)]Man(a1-6)[Gal(b1-4)GlcNAc(b1-2)Man(a1-3)]Man(b1-4)GlcNAc(b1-4)GlcNAc
# How it was run: as §1
# [19] = molecular target: Gal(b1-4)GlcNAc(b1-3)Gal(b1-4)GlcNAc(b1-3)Gal(b1-4)GlcNAc
# How it was run: as §1
# [20] = molecular target: Gal(b1-4)GlcNAc(b1-3)Gal(b1-4)GlcNAc(b1-3)Gal(b1-4)GlcNAc(b1-3)Gal(b1-4)GlcNAc(b1-2)Man(a1-3)[Gal(b1-4)GlcNAc(b1-3)Gal(b1-4)GlcNAc(b1-3)Gal(b1-4)GlcNAc(b1-3)Gal(b1-4)GlcNAc(b1-2)Man(a1-6)]Man(b1-4)GlcNAc(b1-4)[Fuc(a1-6)]GlcNAc
# How it was run: as §1
# [21] = molecular target: Gal(b1-4)GlcNAc(b1-3)Gal(b1-4)GlcNAc(b1-3)Gal(b1-4)GlcNAc(b1-3)Gal(b1-4)GlcNAc(b1-3)Gal(b1-4)GlcNAc(b1-2)Man(a1-3)[Gal(b1-4)GlcNAc(b1-3)Gal(b1-4)GlcNAc(b1-3)Gal(b1-4)GlcNAc(b1-3)Gal(b1-4)GlcNAc(b1-3)Gal(b1-4)GlcNAc(b1-2)Man(a1-6)]Man(b1-4)GlcNAc(b1-4)GlcNAc
# How it was run: as §1
# [22] = molecular target: Gal(b1-4)GlcNAc(b1-6)[Gal(b1-4)GlcNAc(b1-3)]GalNAc
# How it was run: as §1
# [23] = molecular target: Gal3S(b1-4)[Fuc(a1-3)]GlcNAc6S
# How it was run: as §1
# GalNAc3S(b1-4)GlcNAc3S = molecular target: GalNAc3S(b1-4)GlcNAc3S
# How it was run: as §1
# GalNAc4S6S(b1-4)GlcNAc = molecular target: GalNAc4S6S(b1-4)GlcNAc
# How it was run: as §1
# Glc(a1-4)Glc = molecular target: Glc(a1-4)Glc
# How it was run: as §1
# GlcA(b1-3)Gal = molecular target: GlcA(b1-3)Gal
# How it was run: as §1
# [24] = molecular target: GlcNAc(a1-4)Gal(b1-4)GlcNAc(b1-3)Gal(b1-4)Glc
# How it was run: as §1
binder,measurement,setting,value
his-Lectin-24A (Drosophila melanogaster) (protein) MFRLSVLVLNLLLVSHEFSAGTAKIEIQPLPALCNGYCFPTLKPVMEYVAIHQDKWNTCTEILANEARKDQIQLNIQLDALKADVSNIKASQLSKDEKLDRMEREQFAMHESLETINRYLTVKLDRTKLQLEAIKNTMDYMKAQMDGYFSAINGVQCLQPGFEKIGDRYFYIEEDVELNWLDAQAKCRRMGGHLASIKTKQEFDAIVEKLDDSKSYFLGVNENTKTGDFVSAASGKSCLYHEWGPGEPHHNNDQERCVSILRKLMHVGNCTYEKRFICQYGI,glycan array binding signal (z-score),[1],-0.536
same,glycan array binding signal (z-score),[2],2.61
same,glycan array binding signal (z-score),[3],-0.522
same,glycan array binding signal (z-score),[4],2.69
same,glycan array binding signal (z-score),[5],-0.328
same,glycan array binding signal (z-score),Fuc(a1-2)Gal6S(b1-4)Glc,-0.34
same,glycan array binding signal (z-score),[6],2.02
same,glycan array binding signal (z-score),[7],0.328
same,glycan array binding signal (z-score),[8],0.275
same,glycan array binding signal (z-score),[9],-1.19
same,glycan array binding signal (z-score),[10],2.35
same,glycan array binding signal (z-score),[11],-0.445
same,glycan array binding signal (z-score),Gal(a1-3)Gal(b1-4)GlcNAc,0.285
same,glycan array binding signal (z-score),[12],1.74
same,glycan array binding signal (z-score),[13],1.49
same,glycan array binding signal (z-score),[14],2.34
same,glycan array binding signal (z-score),[15],0.019
same,glycan array binding signal (z-score),[16],2.68
same,glycan array binding signal (z-score),[17],-1.25
same,glycan array binding signal (z-score),[18],-0.553
same,glycan array binding signal (z-score),[19],-0.79
same,glycan array binding signal (z-score),[20],3.44
same,glycan array binding signal (z-score),[21],4.07
same,glycan array binding signal (z-score),[22],0.403
same,glycan array binding signal (z-score),[23],0.382
same,glycan array binding signal (z-score),GalNAc3S(b1-4)GlcNAc3S,3.3
same,glycan array binding signal (z-score),GalNAc4S6S(b1-4)GlcNAc,6.71
same,glycan array binding signal (z-score),Glc(a1-4)Glc,-0.592
same,glycan array binding signal (z-score),GlcA(b1-3)Gal,0.317
same,glycan array binding signal (z-score),[24],2.7

# From the supplement of paper PMC8728848
